Screen size: about 69,000 compounds; about 950 (1.4%) showed an effect of 50% or more. The sample as a whole holds a higher share of strong results than the screen did.
test system: Mycobacterium tuberculosis; experiment: Cornell M. t heat shock assay; format: functional, organism-based; design: dose or concentration left out as unconfirmed; note: in the data most compounds retested in dose-response had high values

First: O=C(CCc1ccccc1Br)NS(=O)(=O)c1ccc2c(c1)OCCO2
Second: O=C(CCc1ccccc1F)NS(=O)(=O)c1ccc2c(c1)OCCO2
The “Percent Effect” value of the first is higher: 6.065% for the first, -5.66% for the second.

Compared with `O=C(CCc1ccccc1Cl)NS(=O)(=O)c1ccc2c(c1)OCCO2`, `Cc1ccc(CNC2CCCc3c2cnn3Cc2ccccc2)s1.Cl` (centres undefined) is lower in “Percent Effect” value: 62.1% for the first, 52.93% for the second.

Compared with `Cl.O=C(NC1CCCC1)C1(Cc2cc(C3CCOC3)no2)CCNCC1` (centres undefined), `CN(C(=O)C1CCCCC1)[C@@H]1CCC[C@@H](N2CCOCC2)[C@@H]1O` is lower in “Percent Effect” value: 5.68% for the first, -6.532% for the second.

Going from `O=C(c1cnc(-c2ccccn2)s1)N1CCCC(n2cccn2)C1` (centres undefined) to `O=S(=O)(N1CCOCC1)N1CCCC(c2ccccn2)C1` (centres undefined), the “Percent Effect” value falls from -7.844% to -20.74%.

Compared with `CC1CCN(C(=O)[C@H]2CC[C@@H]3[C@@H](CCN3Cc3nccs3)O2)CC1.O=C(O)C(F)(F)F`, `Fc1ccc(CN2CC[C@H]3O[C@@H](COCC4CCOCC4)CC[C@H]32)cc1.O=C(O)C(F)(F)F` is lower in “Percent Effect” value: -10.06% for the first, -16.61% for the second.

First: COc1ccc(CNC(=O)N2CCN(CC(O)C3CC3)CC2)cc1.Cl (centres undefined)
Second: Cc1ccc(CNC(CN2CCN(C)CC2)c2ccccc2)cc1 (centres undefined)
The “Percent Effect” value of the first is higher: 14.41% for the first, 5.608% for the second.

Going from `CC(C)Cc1nc(CN(C)c2cc(C(C)C)nc3ccnn23)no1` to `CC(C)c1cc(N(C)Cc2noc(C3CCCC3)n2)n2nccc2n1`, the “Percent Effect” value rises from 23.84% to 67.06%.

Compared with `CC(C)c1cc(N(C)Cc2cc(C3CC3)on2)n2nccc2n1`, `Cc1noc(C)c1-c1nc(C2CCCNC2)ccc1CO.Cl.Cl` (centres undefined) is lower in “Percent Effect” value: 41.46% for the first, 6.462% for the second.

First: COC(=O)N1CCC(Nc2cccc(F)c2C#N)CC1
Second: COC(=O)N1CCC(Nc2cccc(F)c2C(C)=O)CC1
The “Percent Effect” value of the first is higher: 83.06% for the first, 5.265% for the second.

Compared with `COC(=O)N1CCC(Nc2cccc(F)c2C(C)=O)C1` (centres undefined), `Cn1ncc2c1CN(Cc1ccccc1F)CC2COCC1CC1.O=C(O)C(F)(F)F.O=C(O)C(F)(F)F` (centres undefined) is higher in “Percent Effect” value: 10.56% for the first, 103.1% for the second.

First: O=C(O)C(F)(F)F.O=C(O)C(F)(F)F.O=C(O)C(F)(F)F.c1cc(CN2C[C@@H]3OCCN(CC4CCCO4)[C@@H]3C2)ccn1 (some centres undefined)
Second: O=C(O)C(F)(F)F.O=C(O)C(F)(F)F.O=C(O)C(F)(F)F.O=C1CO[C@@H]2CN(Cc3cccnc3)C[C@H]2N1Cc1ccncc1
The “Percent Effect” value of the first is lower: -18.75% for the first, -18.69% for the second.

Compared with `CN(C(=O)C1CCOCC1)[C@@H]1CCC[C@@H](N2CCOCC2)[C@@H]1O`, `CN(C(=O)C1CCOCC1)[C@@H]1CCC[C@@H](N2CCCC2)[C@@H]1O` is higher in “Percent Effect” value: -10.17% for the first, 60.86% for the second.

Compared with `CC(C)OCCCN(Cc1cnn(C)c1)Cc1ccccn1.O=C(O)CC(O)(CC(=O)O)C(=O)O`, `Cn1nnc2c1C(COCc1ccccn1)CN(Cc1ccoc1)C2.O=C(O)C(F)(F)F.O=C(O)C(F)(F)F` (centres undefined) is lower in “Percent Effect” value: -10.12% for the first, -16.51% for the second.

First: CCC1=N[C@@]2(CC[C@@H]3CN(CC4CC4)C[C@@H]32)C(=O)N1C.O=C(O)C(F)(F)F
Second: CCC1=N[C@@]2(CC[C@@H]3CN(Cc4ccc(F)cc4)C[C@@H]32)C(=O)N1C.O=C(O)C(F)(F)F
The “Percent Effect” value of the first is lower: 5.845% for the first, 6.299% for the second.

Going from `CCCC(O)CN1CC(C)(C)CN(C(=O)CCc2ccccc2)CC1=O` (centres undefined) to `COCC(O)CN1CC(C)(C)CN(C(=O)CCc2ccccc2)CC1=O` (centres undefined), the “Percent Effect” value rises from 10.24% to 27.88%.

Going from `CCN1CC(C)(C)CN(C(=O)CCc2ccccc2)CC1=O` to `CC(O)CN1CC(C)(C)CN(C(=O)CCc2ccccc2)CC1=O` (centres undefined), the “Percent Effect” value rises from 22.76% to 50.7%.

First: CC(C)(O)CN1CC(C)(C)CN(C(=O)CCc2ccccc2)CC1=O
Second: CN1CC(C)(C)CN(C(=O)CCc2ccccc2)CC1=O
The “Percent Effect” value of the first is higher: 52.03% for the first, 21.51% for the second.

Going from `CCC(C)[C@H](N)c1nnc(SCC(=O)Nc2cc(C)ccc2C)o1.Cl` (some centres undefined) to `COc1ccc(-c2cc3nn(CC(=O)NC(C)C)c(=O)n3c(C)n2)cc1`, the “Percent Effect” value rises from -10.79% to 21.42%.

First: Cc1cc2c(=O)n3c(nc2s1)CCN(Cc1c[nH]cn1)CC3.Cl
Second: Cc1cc(N2CCCC2c2nnc3n2CCCCC3)nc(N)n1 (centres undefined)
The “Percent Effect” value of the first is lower: -21.28% for the first, -8.114% for the second.

Going from `Clc1ccc(C2(CNC3=NCCN3)CCCCC2)cc1.I` to `Clc1ccc(C2(CNC3=NCCN3)CCCC2)cc1.I`, the “Percent Effect” value falls from 77.48% to 20.92%.

First: Clc1ccc(C2(CNC3=NCCN3)CC2)cc1.I
Second: Fc1ccc(N2CCCN(c3ccc(Cn4ccnc4)cn3)CC2)cc1
The “Percent Effect” value of the first is lower: -24.96% for the first, 107.2% for the second.

Going from `O=C(NCC1CC1)[C@H]1C[C@H]2OCC[C@H]2N(CCc2ccccc2)C1.O=C(O)C(F)(F)F` to `COCCC(=O)N1CC[C@@H](N2CCOCC2)[C@@H]1Cc1ccccc1.O=C(O)C(F)(F)F`, the “Percent Effect” value falls from -0.2328% to -10.34%.

First: Cc1nc(-c2ccccc2)cc2nn(CC(N)=O)c(=O)n12
Second: COc1ccc(-c2cc3nn(CC(N)=O)c(=O)n3c(C)n2)cc1
The “Percent Effect” value of the first is higher: 80.99% for the first, 28.25% for the second.

First: COCCN1CCC2(COCCN(Cc3ccc4c(c3)OCO4)C2)C1.O=C(O)C(F)(F)F.O=C(O)C(F)(F)F (centres undefined)
Second: COCCN1C[C@@H]2CCCO[C@@H]2[C@H](N(C)Cc2ccco2)C1.O=C(O)C(F)(F)F.O=C(O)C(F)(F)F
The “Percent Effect” value of the first is lower: -9.9% for the first, 1.752% for the second.

First: CC(C)(C)n1nc(C(=O)NC2CCN(CC(N)=O)CC2)cc1C1CC1
Second: Cc1cc(C(=O)NC2CCN(CC(N)=O)CC2)nn1C(C)(C)C
The “Percent Effect” value of the first is lower: 19.52% for the first, 61.29% for the second.

First: CC(C)c1cc(C(=O)NC2CCN(CC(N)=O)CC2)nn1C(C)(C)C
Second: Cc1cnccc1-c1cnn(CCNC(=O)C(C)(C)C)c1C1CC1.Cl
The “Percent Effect” value of the first is higher: 17.37% for the first, -19.45% for the second.

Going from `Cn1ccnc1C(NCc1csc(Br)c1)c1ccccc1` (centres undefined) to `Cn1ccnc1C(NCc1ccc(Br)cc1)c1ccccc1` (centres undefined), the “Percent Effect” value rises from 103.5% to 112.1%.

Compared with `Cc1cnn(CC(C)NCc2ccc(OCc3nccn3C)cc2)c1` (centres undefined), `Cc1ccc(CNC(c2ccccc2)c2nccn2C)cc1.Cl` (centres undefined) is higher in “Percent Effect” value: -7.408% for the first, 106.1% for the second.

First: O=C(CCNc1ncccn1)NCc1csc(Br)c1
Second: O=C(NCc1csc(Br)c1)c1ccncc1
The “Percent Effect” value of the first is lower: 2.477% for the first, 14.96% for the second.

Going from `Cc1ccc(CNCC(C)Oc2ccccn2)cc1.Cl` (centres undefined) to `Cc1ccc(CNC(c2ccccc2)c2nccn2C)cc1C` (centres undefined), the “Percent Effect” value rises from -12.77% to 103.6%.

Compared with `Cc1cccc(CNC(CN2CCN(C)CC2)c2ccccc2)c1` (centres undefined), `Cc1ccc(CNC(CN2CCN(C)CC2)c2ccccc2)cc1C` (centres undefined) is higher in “Percent Effect” value: -9.551% for the first, 7.265% for the second.

Compared with `COc1cc(CNC(c2ccccc2)c2nccn2C)cc(OC)c1` (centres undefined), `Cc1cc(C)cc(CNC(c2ccccc2)c2nccn2C)c1` (centres undefined) is higher in “Percent Effect” value: 110.9% for the first, 112.3% for the second.

Going from `COc1cc(CNC(C)Cn2cccn2)cc(OC)c1` (centres undefined) to `COc1ccc(CNC(Cn2cncn2)c2ccccc2)cc1C` (centres undefined), the “Percent Effect” value rises from -10.57% to 7.595%.

Compared with `Cc1cc(C)cc(CNC(C)c2c(C)nn(C)c2C)c1` (centres undefined), `COc1c(CNC(c2ccccc2)c2nccn2C)c(C)nn1C` (centres undefined) is higher in “Percent Effect” value: -33.33% for the first, -17.9% for the second.

Compared with `Cn1ccnc1CN1CCC2(CC(=O)N(c3cncnc3)C2)C1.O=C(O)C(F)(F)F` (centres undefined), `Cn1cc(N2CC3(CCN(Cc4ccsc4)CC3)OCC2=O)cn1.O=C(O)C(F)(F)F` is lower in “Percent Effect” value: 8.638% for the first, -18.04% for the second.

First: CC(C)NC(=O)c1sc2ccccc2c1[C@H]1CC[C@H](CN)CC1.Cl
Second: COCCN1C(=O)CC(N2CCN(c3ccccc3)CC2)C1=O (centres undefined)
The “Percent Effect” value of the first is lower: 6.071% for the first, 12.72% for the second.

Going from `O=C(O)C(F)(F)F.c1cnc(N2Cc3nccn3CC(COc3cccnc3)C2)nc1` (centres undefined) to `Cn1ncc2c1CN(Cc1cccnc1)CC2COCC1CC1.O=C(O)C(F)(F)F.O=C(O)C(F)(F)F.O=C(O)C(F)(F)F` (centres undefined), the “Percent Effect” value falls from -4.281% to -6.244%.

Compared with `Cn1ccnc1-c1noc(NCc2ccccc2)n1`, `Cn1ccnc1-c1noc(NCc2ccc(Br)cc2)n1` is higher in “Percent Effect” value: -11.975% for the first, -1.325% for the second.

First: CCNC(c1ccc(Br)cc1)c1cccnc1 (centres undefined)
Second: c1csc(CN2CCCN(c3ccc(Cn4ccnc4)cn3)CC2)c1
The “Percent Effect” value of the first is higher: 0.8227% for the first, -13.19% for the second.

First: O=C(O)C(F)(F)F.O=C1COC2(CCN(Cc3ccco3)CC2)CN1
Second: CNC(=O)COC1COC2(CCN(Cc3cccnc3)CC2)C1.O=C(O)C(F)(F)F (centres undefined)
The “Percent Effect” value of the first is lower: -45.46% for the first, 22.59% for the second.

Going from `c1cn(Cc2ccc(N3CCCN(C4CCCC4)CC3)nc2)cn1` to `Clc1cncc(N2CCCC2c2nnc3n2CCCCC3)n1` (centres undefined), the “Percent Effect” value falls from 1.871% to -7.126%.

Compared with `Cc1cc2c(cc1CNC(Cc1cccs1)c1nccs1)OCO2.Cl` (centres undefined), `Cc1cccc(CNC2CCCc3c2cnn3Cc2ccccc2)c1.Cl` (centres undefined) is lower in “Percent Effect” value: 5.172% for the first, -5.892% for the second.

Going from `CC(=O)N1C[C@@H]2CN(Cc3cccnc3)CCO[C@@H]2C1.O=C(O)C(F)(F)F.O=C(O)C(F)(F)F` to `Cn1ncc2c1CN(Cc1ccc(F)cc1)CC2COCC1CC1.O=C(O)C(F)(F)F.O=C(O)C(F)(F)F` (centres undefined), the “Percent Effect” value rises from -47.04% to -18.92%.

First: O=C(O)C(F)(F)F.O=C1[C@H]2CN(CC3CC3)C[C@H]2CN1c1ccsc1
Second: CN1C(=O)CCC12CCCN(C(=O)c1ccncc1F)C2.O=C(O)C(F)(F)F (centres undefined)
The “Percent Effect” value of the first is lower: 20.81% for the first, 38.17% for the second.

First: Cc1cc(N2CCCC2c2nnc3n2CCCCC3)nc(C)n1 (centres undefined)
Second: COCCN1C(=O)CC(N2CCN(c3ccc(OC)cc3)CC2)C1=O (centres undefined)
The “Percent Effect” value of the first is lower: 66.84% for the first, 70.99% for the second.

First: COCCN1C(=O)CC(N2CCN(c3ccc(F)cc3)CC2)C1=O (centres undefined)
Second: Cc1cccc(CN2CC[C@@H]3[C@@H]2CCN3Cc2cccs2)n1.O=C(O)C(F)(F)F.O=C(O)C(F)(F)F
The “Percent Effect” value of the first is lower: -16.16% for the first, -14.73% for the second.

Compared with `Cl.NCC(=O)N1CCC(c2ccnc(Nc3cc(C(F)(F)F)ccn3)n2)C1` (centres undefined), `CCn1ncc2c1CCCC2NCc1ccc(C)s1` (centres undefined) is higher in “Percent Effect” value: -2.931% for the first, 16.54% for the second.

From ChEMBL document CHEMBL3988442, “University of Dundee, Small-Polar-MMV Screening Library” (2021)
